Measurements as given in PubChem BioAssay AID2018 (Sanford-Burnham Center for Chemical Genomics, 2009).
In all, about 1,200 compounds went through this assay and about 600 (50%) were called active. So high a share suggests a set chosen from earlier hits. Some of the results follow. Results with a measured potency or affinity are listed apart. A number with no mark means an inactive call. Rule as the data show it: active = inhibition above about 42%; inactive = the rest.

What follows are molecules tested against SUMO-conjugating enzyme UBC9 (Homo sapiens) (UniProt P63279) (assay: SUMOylation inhibitor hit validation, confirmation, SUMOylation inhibitor project, biochemical, AlphaScreen (AID 2018)). Conditions: AlphaScreen in vitro SUMOylation assay; at 35 µM; stronger effect = higher value.
Sequence of SUMO-conjugating enzyme UBC9 (Homo sapiens) (P63279 whole entry, looked up): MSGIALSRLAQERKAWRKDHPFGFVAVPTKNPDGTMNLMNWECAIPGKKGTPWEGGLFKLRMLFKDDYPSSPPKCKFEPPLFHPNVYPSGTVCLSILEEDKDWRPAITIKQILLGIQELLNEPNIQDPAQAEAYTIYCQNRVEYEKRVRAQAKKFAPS
`Cc1cc(=O)n2[nH]c(N)c(N=Nc3ccccc3F)c2n1` was tested, and the inhibition was 12.9%.
`Cc1ccc(S(=O)(=O)C(C#N)c2nc3ccccc3nc2N2CC(C)OC(C)C2)cc1C` (stereo unspecified) gave an inhibition of 22.8%.
`COCC(C)N1C(=O)Cc2c1nc(N)c1c(N)nc(N3CCN(c4ccccc4F)CC3)c(C#N)c21` (stereo unspecified) was tested, and the inhibition was 37.8%.
In the case of `COc1cccc(OC)c1C(=O)N1CCNCC1`, the inhibition is reported as -1.1%.
With `COCCNC(=S)Nc1ccc2nsnc2c1` the inhibition was 6.6%.
Work on `c1cc(Nc2ncnc3sc4c(c23)CCC4)ccn1` yielded an inhibition of 12.9%.
With `COc1ccc(OC)c2c1C(=O)c1ccccc1C2=O` the inhibition was 44% (active).
For `CCc1cc2c(=O)nc3n(c2s1)Cc1ccccc1/C3=C(/O)c1cccc([N+](=O)[O-])c1`, the inhibition was 16.9%.
`O=C(Nc1ccccc1-c1nc2ccccc2s1)c1cccnc1Cl` was tested, and the inhibition was 18.7%.
Work on `C=CCn1c(N)c(C(=O)NCC2CCCO2)c2nc3ccccc3nc21` (stereo unspecified) yielded an inhibition of -9.9%.
For `COc1ccc(C(=O)CSc2nnc(-c3ccco3)c(-c3ccco3)n2)cc1`, the inhibition was 43% (active).
`CC(C)(C)OC(=O)c1c(N)n(CCCN2CCCC2=O)c2nc3ccccc3nc12` showed an inhibition of -0.3%.
Work on `CN(C)c1ccc(C(=O)/C=C/c2ccco2)cc1` yielded an inhibition of 10.9%.
Work on `O=[N+]([O-])c1c(NCCO)cc(N2CCC3(CC2)OCCO3)c2nonc12` yielded an inhibition of 8.2%.
In the case of `C#CCOc1ccc(/C=C2/C(=O)N(c3cccc(C(=O)O)c3)N=C2C)cc1OC`, the inhibition is reported as 55.9% (active).
With `CC1=NN(c2ccc(Cl)cc2)C(=O)C1C(c1ccccc1O)c1c(C)[nH]n(-c2ccc(Cl)cc2)c1=O` (stereo unspecified) the inhibition was 82.4% (active).
`Cc1ccc(NC(=S)Nc2ccc3cn[nH]c3c2)cc1` was tested, and the inhibition was 30.2%.
For `COc1ccc2oc(=O)c(C(=O)NCc3ccco3)cc2c1`, the inhibition was -14.1%.
`NN1C(=O)/C(=C\c2ccco2)SC1=S` was tested, and the inhibition was 56% (active).
For `CN(C)/C=C1/Oc2c(ccc3ccccc23)C1=O`, the inhibition was -1.2%.
`Cn1c2ccc(Cl)cc2c2nc3ccccc3nc21` gave an inhibition of 4.7%.
For `COc1cccc(C(=O)Nc2cccc(C(=O)NC3=NN(c4c(Cl)cc(Cl)cc4Cl)C(=O)C3)c2)c1`, the inhibition was 101% (active).
In the case of `N#CC1=C(SCC(=O)NC23CC4CC(CC(C4)C2)C3)NC(=O)C(C#N)C12CCCCC2` (stereo unspecified), the inhibition is reported as -21.2%.
`O=C(CNc1cccc2ccccc12)N/N=C/c1ccccn1` showed an inhibition of -1.7%.
`CC(C)(C)c1ccc(C(=O)NNc2cc(N3CCOCC3)nc(N3CCOCC3)n2)cc1` showed an inhibition of 23.5%.
With `Oc1ccc(N=Cc2ccc(-c3cccs3)s2)cc1` the inhibition was 52.6% (active).
For `O=C(NCc1ccco1)Nc1ccc2snnc2c1`, the inhibition was 11%.
`O=C1CC(c2ccco2)CC(O)=C1C=NCC1NCCc2ccccc21` (stereo unspecified) gave an inhibition of 18.6%.
With `CCCNC(=O)c1ccc2c(=O)c(O)c(-c3ccsc3)[nH]c2c1` the inhibition was 16.3%.
`C/C(=C\C(=O)c1ccccc1)Nc1ccc(O)cc1` was tested, and the inhibition was 18.7%.
`O=C(O)COc1ccccc1C(Nc1cccnc1)c1cc(Cl)c2cccnc2c1O` (stereo unspecified) was tested, and the inhibition was 102% (active).
`Cc1ccc(NC(=O)CCC(=O)OCC(=O)c2ccc(-c3ccccc3)cc2)cc1` was tested, and the inhibition was 22.2%.
In the case of `Cc1cccc(/C=N/NC(=O)C(C)Nc2cccc3ccccc23)n1` (stereo unspecified), the inhibition is reported as -0.7%.
Work on `O=c1oc2ccccc2c(Nc2cccc3cccnc23)c1[N+](=O)[O-]` yielded an inhibition of 7.5%.
For `COc1cc(/C=C2/C(=O)N(c3ccccc3)N=C2C)ccc1OS(=O)(=O)c1ccccc1`, the inhibition was 91.3% (active).
For `CC(=O)C1=C(O)C=C(c2ccco2)CC1c1ccco1` (stereo unspecified), the inhibition was 28.1%.
`COc1ccc(-c2csc(NC(=S)NC(=O)/C=C/c3ccco3)n2)cc1OC` was tested, and the inhibition was 74.2% (active).
In the case of `O=[N+]([O-])c1cc2c(cc1CN1CCN(CCOCCO)CC1)OCO2`, the inhibition is reported as 12.3%.
With `O=S(=O)(Nc1ccc(O)c2ccccc12)c1cccs1` the inhibition was 51.7% (active).
`O=C(COC(=O)c1cc(-c2cccs2)nc2ccccc12)NCc1ccco1` showed an inhibition of 7.3%.
For `Cc1cc(NC(=O)CSc2nnc(Nc3ccccc3C)s2)no1`, the inhibition was 25.7%.
In the case of `O=C1NNC(c2ccccc2)=N/C1=C\c1ccccc1Cl`, the inhibition is reported as 101% (active).
`Nc1ccc2c(c1)C/C(=C/c1ccco1)C2=O` gave an inhibition of 13.8%.
`Cc1ccc(C(=O)c2c3ccc(N)cc3nn2CCC(N)=O)cc1` gave an inhibition of 38.2%.
Molecule `O=C(NCCc1csc(-c2ccccc2)n1)c1c(F)cccc1Cl` has an inhibition of -8.6%.
`COc1ccc2c(c1)Cc1sc(NC(=O)c3ccccc3)nc1-2` was tested, and the inhibition was 34.5%.
With `O=C1C=C(O)c2c(O)cccc2C1=O` the inhibition was 43.1% (active).
In the case of `COc1ccc2nc3cccc(OC)c3nc2c1`, the inhibition is reported as -22.2%.
Molecule `CCN(c1ccccc1)c1cc2ccccc2c(=O)[nH]1` has an inhibition of 35.3%.
With `Cc1[nH][nH]c(=O)c1C(c1c(C)[nH][nH]c1=O)c1cn(Cc2ccc(F)cc2)c2ccccc12` the inhibition was 50.9% (active).
Work on `COc1ccc(C2C(C(C)=O)=C(O)C(=O)N2C)c(OC)c1` (stereo unspecified) yielded an inhibition of -14.2%.
In the case of `O=c1c2ccccc2oc2cc(NCCCN3CCOCC3)ccc12`, the inhibition is reported as -1.4%.
`CCCS(=O)(=O)c1c(S(=O)(=O)CCC)c2c(N)cccn2c1C(=O)c1ccc(Br)cc1` was tested, and the inhibition was 23.1%.
Molecule `Cc1cc(C)c(C(N)=O)c(Nc2cccc3ccccc23)n1` has an inhibition of 24.4%.
In the case of `Oc1c(C=Nc2cccc3nsnc23)ccc2ccccc12`, the inhibition is reported as 98% (active).
In the case of `CCOCCCNC1=C(Cl)C(=O)c2ccccc2C1=O`, the inhibition is reported as 90.1% (active).
With `COCCn1c(N)c(C(=O)NCC2CCCO2)c2nc3ccccc3nc21` (stereo unspecified) the inhibition was 42.3% (active).
`COc1ccccc1/C=C/C=N/NC(=O)c1cc(-c2ccco2)[nH]n1` was tested, and the inhibition was 60.4% (active).
For `COc1ccc(S(=O)(=O)C(C#N)c2nc3ccccc3nc2N2CCCCC2)cc1` (stereo unspecified), the inhibition was 42.8% (active).
In the case of `O=C1N/C(=N/N=C/c2ccccc2O)SC1Cc1ccc(F)cc1` (stereo unspecified), the inhibition is reported as 7.4%.
`Cc1ccc2[nH]c3c(c2c1)CN(C(=O)CN1CCN(c2cccc(C)c2C)CC1)CC3` showed an inhibition of 41.7%.
`CC(Nc1cccc2ccccc12)C(=O)N/N=C/c1ccccn1` (stereo unspecified) showed an inhibition of -4.4%.
In the case of `CCOc1cccc(CNc2ccc(O)cc2)c1OCc1ccc(Cl)cc1Cl`, the inhibition is reported as 81% (active).
`CC(C)CNC1=CC(=O)CC(c2ccco2)C1` (stereo unspecified) gave an inhibition of 0.4%.
Molecule `COc1cccc(Cn2cccc(NC(=O)Nc3ccccc3C)c2=O)c1` has an inhibition of 31.1%.
With `C=CCn1c(N)c(C(=O)OC(C)(C)C)c2nc3ccccc3nc21` the inhibition was 5.9%.
Molecule `O=[N+]([O-])c1c(NCc2ccccc2)cc(N2CCc3ccccc3C2)c2nonc12` has an inhibition of 38.5%.
With `NC(=O)C1CCN(C2=C(NS(=O)(=O)c3ccccc3)C(=O)c3ccccc3C2=O)CC1` the inhibition was 35.9%.
`CN(C)CCCn1c(N)c(C#N)c2nc3ccccc3nc21` showed an inhibition of 38.6%.
In the case of `CC(C)N1CCC2(CC1)C(C#N)=C(N)NC(S)=C2C#N`, the inhibition is reported as 26%.
`CCc1ccc(OCC(=O)N/N=C2\CC(=O)c3ccccc32)cc1` was tested, and the inhibition was 100% (active).
Molecule `Cc1ccc(C)c(S(=O)(=O)C(C#N)c2nc3ccccc3nc2N2CCOCC2)c1` (stereo unspecified) has an inhibition of 9.2%.
For `COCCn1c(N)c(C(=O)OCc2ccccc2)c2nc3ccccc3nc21`, the inhibition was -26.1%.
`Cc1cnc(C(=O)OCC(=O)c2ccc(F)cc2)cn1` was tested, and the inhibition was 1.5%.
Molecule `Oc1cccc2c(NC(=S)Nc3ccc(SC(F)F)cc3)cccc12` has an inhibition of 36.5%.
`COc1ccc(CN2C(=O)Cc3c2nc(N)c2c(N)nc(N4CCOCC4)c(C#N)c32)cc1` gave an inhibition of 11%.
`Oc1ccc2ccccc2c1C=Nc1ccc(Cl)cn1` was tested, and the inhibition was 26.1%.
For `O=C(CSc1nnc(SCc2ccccc2)s1)N/N=C/C=C\c1ccco1`, the inhibition was 65% (active).
`Cc1ccc(-c2cc(C(=O)N/N=C/c3ccc([N+](=O)[O-])o3)c3ccccc3n2)o1` gave an inhibition of 30.3%.
For `O=C(N/N=C/c1ccc(O)c2ncccc12)c1cccc(Br)c1`, the inhibition was 65.3% (active).
`CCOC(=O)C1=C(C)NC(=O)CC1c1cc2c(cc1[N+](=O)[O-])OCO2` (stereo unspecified) showed an inhibition of 14.6%.
With `CCc1cccc(NC(=S)Nc2cccc3ccccc23)c1` the inhibition was 15%.
`COc1ccccc1NC(=O)CSc1ccc2nnc(-c3ccccn3)n2n1` was tested, and the inhibition was 14.2%.
Work on `COCCN(CCOC)c1nc(N)c2c(N)nc3c(c2c1C#N)CC(=O)N3Cc1ccc(Cl)cc1` yielded an inhibition of 11.2%.
`CCCCN1Cc2c(nc3cc(-c4ccco4)[nH]n3c2=O)C1=O` showed an inhibition of 4.3%.
In the case of `Cn1c(-c2ccc(C=O)s2)nc2ccccc21`, the inhibition is reported as 14.4%.
`OC(COc1ccccc1)CSc1ncn[nH]1` (stereo unspecified) showed an inhibition of 2.4%.
In the case of `Cn1c(=O)n(C)c2cc(S(=O)(=O)NCCO)ccc21`, the inhibition is reported as 13.1%.
`COc1ccc(N(C)C(=O)Nc2ccc3nsnc3c2)cc1` was tested, and the inhibition was 7.7%.
Work on `Cc1cc(-c2csc(NC(=O)c3ccc(=O)[nH]c3)n2)c(C)n1Cc1ccccc1` yielded an inhibition of 29.1%.
Work on `Cc1ccc(F)c(NC(=S)Nc2cccc3ccccc23)c1` yielded an inhibition of 10.1%.
`Cc1ccc(NC(=O)Nc2ccno2)cc1` was tested, and the inhibition was -5.1%.
`NC(=O)N/N=C/c1ccc2cccc(OCc3ccccc3)c2n1` was tested, and the inhibition was 31.5%.
For `Cn1c(C(=O)N2COCC2(C)C)cc2c(=O)n3ccccc3nc21`, the inhibition was -16.1%.
In the case of `NC(=O)CC(NC(=O)Cc1ccc(Br)cc1)c1ccc(NCCOc2ccccc2)c([N+](=O)[O-])c1` (stereo unspecified), the inhibition is reported as 10.7%.
In the case of `CCOC(=O)C1=C(N)n2c(s/c(=C/c3ccco3)c2=O)=C(C(=O)OC)C1c1ccco1` (stereo unspecified), the inhibition is reported as 34%.
For `CCC(=O)c1ccccc1OCCSc1nc(C)cc(=O)[nH]1`, the inhibition was 10.6%.
With `COCCCNC(=O)c1cccn2c(=O)c3cc4ccccc4cc3nc12` the inhibition was 16.5%.
`Cc1ccc(N/N=C2\CC(=O)c3ccccc32)cc1Cl` was tested, and the inhibition was 78.3% (active).
Molecule `O=C(Nc1cccnc1)c1cc2cc(Br)ccc2oc1=O` has an inhibition of 34.9%.
In the case of `S=C(Nc1ccc2nc(-c3ccccn3)c(-c3ccccn3)nc2c1)N1CCOCC1`, the inhibition is reported as 3.8%.
